Assays:
Conditions in all cases: concentration: 1 μM, replicates: in singlicate; n = 1
BMX = tested on: BMX
BRAF = tested on: BRAF
BRK = tested on: T1, BRK
T1 construct: gene PTK6

BRSK1 = tested on: BRSK1
BRSK2 = tested on: BRSK2
BTK = tested on: BTK
BUB1 = tested on: BUB1
CAMK1B = tested on: CAMK1B
CAMK1D = tested on: CAMK1D
CAMK1G = tested on: CAMK1G
CAMK1 = tested on: CAMK1
CAMK2A = tested on: CAMK2A
CAMK2B = tested on: CAMK2B
CAMK2D = tested on: CAMK2D
CAMK2G = tested on: CAMK2G
CAMK4 = tested on: CAMK4
CAMKK1 = tested on: CAMKK1
CAMKK2 = tested on: CAMKK2
CASK = tested on: CASK
CDC2L1 = tested on: T2, CDC2L1
T2 construct: gene CDK11B
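Note: KINOMEscan kinase panel screen.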

Compound	%Inh (BMX)	%Inh (BRAF)	%Inh (BRK)	%Inh (BRSK1)	%Inh (BRSK2)	%Inh (BTK)	%Inh (BUB1)	%Inh (CAMK1B)	%Inh (CAMK1D)	%Inh (CAMK1G)	%Inh (CAMK1)	%Inh (CAMK2A)	%Inh (CAMK2B)	%Inh (CAMK2D)	%Inh (CAMK2G)	%Inh (CAMK4)	%Inh (CAMKK1)	%Inh (CAMKK2)	%Inh (CASK)	%Inh (CDC2L1)
CN1CCN(CCCNc2nccc(-c3c(-c4ccc(F)cc4)nn4cc(C(F)(F)F)ccc34)n2)CC1 [GW621581]	0%	41%	9%	2%	1%	0%	26%	5%	11%	0%	5%	0%	0%	0%	0%	0%	0%	0%	0%	0%
Cl.NC(=O)c1cccc(Nc2nccc(Nc3ccc(Oc4c(Cl)cccc4Cl)c(Cl)c3)n2)c1 [GW659009]	0%	6%	76%	0%	0%	36%	17%	0%	2%	0%	14%	0%	0%	0%	0%	0%	0%	0%	50%	0%
COc1cc(Nc2nccc(-c3c(-c4cccc(NC(=O)c5c(F)cccc5F)c4)nn4ccccc34)n2)cc(OC)c1OC [GSK323521]	7%	9%	57%	8%	13%	1%	3%	0%	21%	31%	31%	3%	0%	35%	40%	30%	40%	38%	5%	0%
O=C(Nc1n[nH]c2cc(-c3ccoc3)ccc12)C1CC1 [SB-738481]	16%	0%	0%	11%	0%	0%	0%	0%	0%	0%	0%	8%	0%	14%	25%	0%	2%	18%	0%	0%
COc1ccc(Nc2nccc(NCCNC(=O)c3cc4ccccc4s3)n2)cc1 [GSK1379896]	17%	0%	1%	6%	0%	0%	9%	39%	6%	0%	4%	0%	0%	0%	16%	0%	0%	0%	5%	0%
CNC(=O)c1ccccc1Nc1nc(Nc2ccc(N3CCOCC3)cc2)ncc1Cl.Cl [GSK1576028]	91.4%	72%	94.6%	78%	92.4%	96.9%	96.7%	39%	54%	30%	77%	25%	14%	22%	49%	0%	93.2%	95%	71%	16%
O=C(NC1CCN(c2ccnc(Nc3ccc(F)cc3)n2)C1)c1cc2ccccc2s1 (stereo not shown) [GSK1379716]	22%	0%	25%	18%	9%	0%	64%	9%	17%	0%	26%	0%	0%	7%	23%	13%	10%	17%	22%	0%
COc1cc(Nc2nccc(-c3c(-c4cccc(NC(=O)c5c(F)cccc5F)c4)nn4ncccc34)n2)cc(OC)c1OC [GSK327238]	91.4%	96%	97.6%	0%	40%	94%	54%	0%	13%	3%	58%	0%	0%	10%	19%	0%	24%	18%	14%	16%
Cl.Cl.NCC(C(=O)Nc1cc(Br)c(-c2ccnc3[nH]ccc23)s1)c1ccccc1 (stereo not shown) [GSK1269851]	12%	1%	7%	6%	0%	0%	59%	24%	0%	0%	0%	100%	100%	8%	12%	0%	8%	0%	25%	1%
COc1cc(Nc2nccc(N3CCC(NC(=O)c4cc5ccccc5s4)C3)n2)cc(OC)c1OC (stereo not shown) [GSK1379760]	1%	4%	11%	0%	4%	67%	26%	49%	14%	18%	17%	0%	1%	0%	29%	0%	12%	0%	12%	0%
COc1cc2c(cc1OCCN1CCNCC1)ncc1c3ccc(C#N)cc3[nH]c21	17%	28%	0%	25%	0%	2%	99%	28%	30%	14%	10%	96.8%	86%	88%	79%	0%	80%	64%	25%	14%
Cn1cc(-c2ccc3c(c2)CCN3C(=O)Cc2cccc(Cl)c2)c2c(N)ncnc21 [GSK2606590]	4%	11%	56%	7%	0%	0%	0%	0%	32%	25%	26%	0%	0%	18%	25%	0%	19%	12%	7%	0%
Cc1ccc(C(=O)Nc2ccc(Nc3ccnc4cc(-c5nccs5)ccc34)cc2O)cc1.Cl [GW494702]	18%	1%	38%	0%	0%	100%	35%	8%	0%	15%	13%	0%	0%	0%	14%	0%	3%	6%	4%	0%
O=C(O)C(F)(F)F.O=C(O)C(F)(F)F.O=c1[nH]ccc2nc(N[C@@H]3CCCNC3)nc(Nc3ccc(S(=O)(=O)N4CCOCC4)cc3)c12 [GSK2177277]	58%	0%	9%	69%	69%	90.7%	90.5%	100%	99.1%	74%	88%	100%	99.9%	54%	54%	95.6%	94.2%	57%	2%	0%
Clc1ccc(-c2nn3ncccc3c2-c2ccnc(Nc3ccc4c(c3)OCCO4)n2)cc1 [GW829116]	0%	52%	0%	0%	0%	0%	93.1%	0%	0%	0%	0%	0%	0%	0%	0%	3%	0%	0%	15%	0%
FC(F)(F)c1ccc(/C=C/c2cncnc2Nc2ccc3[nH]c(Cc4ccccc4)nc3c2)cc1 [GW709199]	0%	0%	11%	3%	8%	19%	0%	0%	5%	0%	0%	34%	36%	3%	8%	0%	19%	0%	10%	0%
O=C(Nc1cccc(Oc2ccc3nc(NC(=O)C4CC4)cn3n2)c1)c1ccccc1C(F)(F)F	0%	65%	0%	6%	0%	16%	0%	0%	3%	0%	7%	100%	100%	1%	0%	0%	1%	0%	6%	0%
COc1ccc(CNC(=O)NC2CCN(c3ccnc(Nc4ccc(F)cc4)n3)CC2)cc1 [GSK1379788]	3%	0%	0%	0%	0%	0%	56%	7%	15%	0%	10%	0%	0%	8%	16%	0%	2%	16%	0%	0%
CCS(=O)(=O)c1ccc(OC)c(Nc2nccc(-c3c(-c4cccc(NC(=O)c5c(F)cccc5F)c4)nn4ncccc34)n2)c1 [GSK326180]	0%	90%	93.5%	0%	0%	15%	28%	33%	12%	7%	9%	0%	0%	15%	27%	0%	0%	20%	16%	0%
CC(=O)N1CCN(c2ccc(Nc3nccc(-c4sc(C(C)C)nc4-c4cccc(NS(=O)(=O)c5cccc(Cl)c5)c4)n3)cn2)CC1 [GSK1660437]	56%	99.3%	91.8%	0%	2%	36%	91%	0%	12%	0%	34%	0%	0%	0%	0%	0%	0%	0%	0%	0%
